Experiment [1] concerns the target T1, Inhibitor of nuclear factor kappa-B kinase subunit epsilon (Homo sapiens) (UniProt Q14164).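 Note: reported values are averaged percent inhibition figures against human IKKε.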
T1 sequence (whole entry): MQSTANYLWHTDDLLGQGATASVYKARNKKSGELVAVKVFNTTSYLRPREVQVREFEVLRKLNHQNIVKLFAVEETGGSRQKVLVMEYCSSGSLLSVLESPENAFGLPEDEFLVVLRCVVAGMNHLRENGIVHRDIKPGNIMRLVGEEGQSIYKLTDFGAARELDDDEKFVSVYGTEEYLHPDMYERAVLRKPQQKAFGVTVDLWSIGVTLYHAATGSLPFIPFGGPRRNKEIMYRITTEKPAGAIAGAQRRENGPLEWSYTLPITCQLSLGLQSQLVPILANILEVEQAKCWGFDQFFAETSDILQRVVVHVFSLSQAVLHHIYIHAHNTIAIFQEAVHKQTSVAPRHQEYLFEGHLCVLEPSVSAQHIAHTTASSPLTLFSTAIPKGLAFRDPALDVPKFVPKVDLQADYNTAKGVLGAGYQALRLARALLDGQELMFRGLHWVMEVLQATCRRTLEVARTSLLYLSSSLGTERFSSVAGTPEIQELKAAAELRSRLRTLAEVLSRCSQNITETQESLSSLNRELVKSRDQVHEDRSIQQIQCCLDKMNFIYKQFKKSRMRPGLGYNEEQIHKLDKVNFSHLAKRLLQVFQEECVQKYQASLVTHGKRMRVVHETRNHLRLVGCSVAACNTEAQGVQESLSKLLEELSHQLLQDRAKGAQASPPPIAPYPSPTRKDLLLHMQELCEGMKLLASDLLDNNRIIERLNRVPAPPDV
The following applies: at 1 µM.

In experiment [2] the target is T2, Serine/threonine-protein kinase Nek1 (Homo sapiens) (UniProt Q96PY6).
T2 sequence (whole entry): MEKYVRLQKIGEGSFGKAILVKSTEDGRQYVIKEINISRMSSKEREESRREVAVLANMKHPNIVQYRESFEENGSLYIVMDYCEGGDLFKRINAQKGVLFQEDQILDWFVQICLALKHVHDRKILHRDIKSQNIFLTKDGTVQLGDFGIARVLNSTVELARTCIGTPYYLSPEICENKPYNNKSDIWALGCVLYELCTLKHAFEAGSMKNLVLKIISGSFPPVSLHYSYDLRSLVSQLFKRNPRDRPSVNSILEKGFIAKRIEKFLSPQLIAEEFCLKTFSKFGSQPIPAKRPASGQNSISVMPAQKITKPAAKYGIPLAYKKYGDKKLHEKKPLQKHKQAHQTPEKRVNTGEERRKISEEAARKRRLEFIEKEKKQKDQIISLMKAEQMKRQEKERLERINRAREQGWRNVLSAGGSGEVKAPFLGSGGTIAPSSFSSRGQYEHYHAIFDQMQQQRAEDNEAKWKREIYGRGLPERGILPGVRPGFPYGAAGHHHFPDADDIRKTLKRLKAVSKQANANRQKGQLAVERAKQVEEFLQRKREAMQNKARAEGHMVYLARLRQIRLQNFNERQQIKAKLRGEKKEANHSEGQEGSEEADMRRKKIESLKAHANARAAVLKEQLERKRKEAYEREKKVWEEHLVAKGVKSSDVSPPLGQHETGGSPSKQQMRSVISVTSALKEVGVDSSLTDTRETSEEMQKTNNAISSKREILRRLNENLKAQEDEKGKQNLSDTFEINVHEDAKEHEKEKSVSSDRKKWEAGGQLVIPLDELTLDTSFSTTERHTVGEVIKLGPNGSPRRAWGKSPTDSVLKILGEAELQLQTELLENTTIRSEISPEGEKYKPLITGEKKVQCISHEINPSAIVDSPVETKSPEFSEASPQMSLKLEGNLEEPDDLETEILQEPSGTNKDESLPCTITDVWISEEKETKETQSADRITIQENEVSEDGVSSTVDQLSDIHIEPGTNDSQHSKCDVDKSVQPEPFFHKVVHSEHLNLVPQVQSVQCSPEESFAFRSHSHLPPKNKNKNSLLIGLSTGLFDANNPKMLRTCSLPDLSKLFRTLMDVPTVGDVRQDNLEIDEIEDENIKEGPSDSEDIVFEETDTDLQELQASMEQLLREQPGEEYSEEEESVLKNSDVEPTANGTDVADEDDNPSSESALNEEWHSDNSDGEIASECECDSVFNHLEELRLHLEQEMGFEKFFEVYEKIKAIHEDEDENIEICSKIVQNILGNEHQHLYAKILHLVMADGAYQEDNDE
To be noted: at 0.1 µM.

Experiment [3] has as its target T2, Serine/threonine-protein kinase Nek1 (Homo sapiens). The following applies: at 1 µM.
The target of experiment [4] is T3, Serine/threonine-protein kinase Nek2 (Homo sapiens) (UniProt P51955).
T3 sequence (whole entry): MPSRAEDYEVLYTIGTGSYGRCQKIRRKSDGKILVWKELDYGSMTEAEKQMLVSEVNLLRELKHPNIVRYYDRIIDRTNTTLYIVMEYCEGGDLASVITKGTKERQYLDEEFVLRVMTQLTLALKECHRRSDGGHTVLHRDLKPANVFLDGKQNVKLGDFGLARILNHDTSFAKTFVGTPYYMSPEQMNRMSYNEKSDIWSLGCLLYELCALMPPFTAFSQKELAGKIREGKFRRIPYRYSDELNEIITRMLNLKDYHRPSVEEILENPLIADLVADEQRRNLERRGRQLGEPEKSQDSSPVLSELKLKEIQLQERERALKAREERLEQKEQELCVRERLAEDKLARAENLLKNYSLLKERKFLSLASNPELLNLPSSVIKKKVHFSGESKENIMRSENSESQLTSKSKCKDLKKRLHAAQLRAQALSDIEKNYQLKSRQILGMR
To be noted: at 0.1 µM.

Experiment [5] has as its target T3, Serine/threonine-protein kinase Nek2 (Homo sapiens). To be noted: at 1 µM.
In experiment [6] the target is Serine/threonine-protein kinase Nek6 (Homo sapiens) (UniProt Q9HC98). The following applies: at 0.1 µM.
For experiment [7] the target is unchanged. To be noted: at 1 µM.
In experiment [8] the target is Serine/threonine-protein kinase Nek7 (Homo sapiens) (UniProt Q8TDX7). To be noted: at 0.1 µM.
Experiment [9] has the same target. The following applies: at 1 µM.
Experiment [10] concerns the target T4, Serine/threonine-protein kinase Nek9 (Homo sapiens) (UniProt Q8TD19).
T4 sequence (whole entry): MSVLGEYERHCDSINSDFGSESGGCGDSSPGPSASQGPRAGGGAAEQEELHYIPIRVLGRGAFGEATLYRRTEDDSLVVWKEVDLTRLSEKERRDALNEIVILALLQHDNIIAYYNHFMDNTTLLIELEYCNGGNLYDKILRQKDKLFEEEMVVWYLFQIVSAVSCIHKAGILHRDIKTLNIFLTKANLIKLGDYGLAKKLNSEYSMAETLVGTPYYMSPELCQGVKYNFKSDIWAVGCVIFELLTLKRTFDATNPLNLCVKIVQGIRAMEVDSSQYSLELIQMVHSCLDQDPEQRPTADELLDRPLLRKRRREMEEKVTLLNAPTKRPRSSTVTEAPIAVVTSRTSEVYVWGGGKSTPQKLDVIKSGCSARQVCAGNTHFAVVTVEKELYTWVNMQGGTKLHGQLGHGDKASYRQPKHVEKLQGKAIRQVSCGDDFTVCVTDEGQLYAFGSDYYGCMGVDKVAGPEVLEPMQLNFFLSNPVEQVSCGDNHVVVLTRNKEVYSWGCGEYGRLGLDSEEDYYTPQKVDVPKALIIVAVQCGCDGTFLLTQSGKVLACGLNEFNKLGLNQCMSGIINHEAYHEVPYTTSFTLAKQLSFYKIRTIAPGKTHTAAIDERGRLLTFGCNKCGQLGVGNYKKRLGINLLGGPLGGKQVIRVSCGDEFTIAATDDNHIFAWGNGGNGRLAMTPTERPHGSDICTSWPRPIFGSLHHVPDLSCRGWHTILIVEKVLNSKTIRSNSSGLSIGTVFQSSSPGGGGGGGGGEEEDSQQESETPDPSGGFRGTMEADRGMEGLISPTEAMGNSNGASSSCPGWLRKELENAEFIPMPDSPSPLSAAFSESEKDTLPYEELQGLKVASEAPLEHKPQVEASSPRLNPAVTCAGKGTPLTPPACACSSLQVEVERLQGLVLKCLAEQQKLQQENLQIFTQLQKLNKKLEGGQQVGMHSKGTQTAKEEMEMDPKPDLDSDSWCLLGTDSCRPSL
The following applies: at 0.1 µM.

In experiment [11] the target is T4, Serine/threonine-protein kinase Nek9 (Homo sapiens). The following applies: at 1 µM.
In experiment [12] the target is Serine/threonine-protein kinase PLK1 (Homo sapiens) (UniProt P53350). To be noted: at 0.1 µM.
Experiment [13] shares this target. To be noted: at 1 µM.
Experiment [14] addresses T5, Dual specificity protein kinase TTK (Homo sapiens) (UniProt P33981).
T5 sequence (whole entry): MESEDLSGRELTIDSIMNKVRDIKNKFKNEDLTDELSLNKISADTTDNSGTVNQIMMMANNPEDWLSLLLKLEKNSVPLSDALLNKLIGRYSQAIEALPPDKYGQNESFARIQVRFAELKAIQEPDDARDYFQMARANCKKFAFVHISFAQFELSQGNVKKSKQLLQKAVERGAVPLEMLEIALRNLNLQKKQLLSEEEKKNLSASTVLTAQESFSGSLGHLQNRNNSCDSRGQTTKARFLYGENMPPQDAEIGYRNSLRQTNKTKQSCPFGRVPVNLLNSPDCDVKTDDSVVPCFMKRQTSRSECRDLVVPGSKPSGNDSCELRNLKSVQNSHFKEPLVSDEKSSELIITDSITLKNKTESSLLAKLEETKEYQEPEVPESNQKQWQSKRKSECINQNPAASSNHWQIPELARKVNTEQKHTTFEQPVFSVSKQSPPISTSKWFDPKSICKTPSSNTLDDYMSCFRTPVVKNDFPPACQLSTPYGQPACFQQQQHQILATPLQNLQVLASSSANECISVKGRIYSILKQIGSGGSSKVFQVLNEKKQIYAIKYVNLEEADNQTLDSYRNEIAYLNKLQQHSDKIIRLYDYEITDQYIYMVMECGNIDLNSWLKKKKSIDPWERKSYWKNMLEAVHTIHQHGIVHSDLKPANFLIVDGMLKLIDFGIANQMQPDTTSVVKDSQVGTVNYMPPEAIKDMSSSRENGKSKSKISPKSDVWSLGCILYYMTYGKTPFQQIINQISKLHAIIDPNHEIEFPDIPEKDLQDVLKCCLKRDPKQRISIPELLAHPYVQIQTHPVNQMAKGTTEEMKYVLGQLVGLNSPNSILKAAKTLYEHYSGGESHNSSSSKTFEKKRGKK
To be noted: at 0.1 µM.

In experiment [15] the test system is T6, Receptor-type tyrosine-protein kinase FLT3 (Homo sapiens), P36888 [D835Y].
T6 sequence (whole entry): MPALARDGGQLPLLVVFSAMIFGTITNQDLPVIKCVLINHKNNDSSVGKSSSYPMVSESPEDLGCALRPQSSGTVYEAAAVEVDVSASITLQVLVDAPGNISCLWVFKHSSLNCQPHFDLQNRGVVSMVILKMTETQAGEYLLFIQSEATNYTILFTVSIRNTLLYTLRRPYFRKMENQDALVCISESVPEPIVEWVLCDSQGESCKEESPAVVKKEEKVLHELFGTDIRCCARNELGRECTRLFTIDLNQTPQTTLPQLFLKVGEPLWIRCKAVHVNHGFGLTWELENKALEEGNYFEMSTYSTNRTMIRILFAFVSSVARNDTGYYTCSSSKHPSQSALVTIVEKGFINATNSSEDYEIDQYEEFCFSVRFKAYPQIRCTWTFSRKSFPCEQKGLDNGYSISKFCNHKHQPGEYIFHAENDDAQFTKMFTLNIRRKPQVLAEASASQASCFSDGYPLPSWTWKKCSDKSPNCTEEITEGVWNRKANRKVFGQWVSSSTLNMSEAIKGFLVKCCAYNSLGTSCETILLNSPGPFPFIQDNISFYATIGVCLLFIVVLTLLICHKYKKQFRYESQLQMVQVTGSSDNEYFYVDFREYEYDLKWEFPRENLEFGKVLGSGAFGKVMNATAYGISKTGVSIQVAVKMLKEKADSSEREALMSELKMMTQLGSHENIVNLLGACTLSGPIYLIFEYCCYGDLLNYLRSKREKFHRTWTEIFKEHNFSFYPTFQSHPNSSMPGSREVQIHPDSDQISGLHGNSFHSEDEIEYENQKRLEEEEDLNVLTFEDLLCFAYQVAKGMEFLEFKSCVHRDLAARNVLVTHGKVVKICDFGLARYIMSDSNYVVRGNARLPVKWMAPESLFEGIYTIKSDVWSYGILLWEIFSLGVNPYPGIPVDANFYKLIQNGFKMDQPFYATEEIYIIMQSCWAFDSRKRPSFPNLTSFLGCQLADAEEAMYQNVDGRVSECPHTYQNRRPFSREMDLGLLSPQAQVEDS
To be noted: at 1 µM.

Experiment [16] has as its target Vascular endothelial growth factor receptor 3 (Homo sapiens) (UniProt P35916). To be noted: at 0.1 µM.
Experiment [17] shares this target. The following applies: at 1 µM.
Experiment [18] has as its target Macrophage colony-stimulating factor 1 receptor (Homo sapiens) (UniProt P07333). The following applies: at 0.1 µM.
Experiment [19] has the same target. To be noted: at 1 µM.
Experiment [20] addresses Tyrosine-protein kinase Fyn (Homo sapiens) (UniProt P06241). To be noted: at 0.1 µM.

This passage reports inhibition results from ChEMBL document CHEMBL1961873, “Compounds: GSK PKIS; Assays: Nanosyn kinase panel” (2012).

Serine/threonine-protein kinase Nek6 (Homo sapiens), sequence (Q9HC98 whole entry): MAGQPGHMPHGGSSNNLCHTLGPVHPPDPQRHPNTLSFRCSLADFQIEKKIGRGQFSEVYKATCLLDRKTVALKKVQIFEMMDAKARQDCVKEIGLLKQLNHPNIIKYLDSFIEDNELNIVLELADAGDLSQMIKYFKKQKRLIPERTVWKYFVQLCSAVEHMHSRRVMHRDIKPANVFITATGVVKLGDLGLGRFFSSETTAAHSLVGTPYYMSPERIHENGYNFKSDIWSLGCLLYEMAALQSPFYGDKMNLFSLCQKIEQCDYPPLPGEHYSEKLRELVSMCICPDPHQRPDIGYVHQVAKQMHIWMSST
Serine/threonine-protein kinase Nek7 (Homo sapiens), sequence (Q8TDX7 whole entry, looked up): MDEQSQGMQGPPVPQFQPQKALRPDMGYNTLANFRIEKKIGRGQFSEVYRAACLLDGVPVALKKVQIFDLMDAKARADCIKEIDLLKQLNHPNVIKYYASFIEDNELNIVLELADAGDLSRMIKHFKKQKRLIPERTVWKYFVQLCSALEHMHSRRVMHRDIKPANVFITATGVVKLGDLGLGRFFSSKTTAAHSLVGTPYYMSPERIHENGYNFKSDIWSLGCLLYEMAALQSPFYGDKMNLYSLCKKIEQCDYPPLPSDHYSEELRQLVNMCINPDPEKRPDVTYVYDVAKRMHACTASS
Serine/threonine-protein kinase PLK1 (Homo sapiens), sequence (P53350 whole entry): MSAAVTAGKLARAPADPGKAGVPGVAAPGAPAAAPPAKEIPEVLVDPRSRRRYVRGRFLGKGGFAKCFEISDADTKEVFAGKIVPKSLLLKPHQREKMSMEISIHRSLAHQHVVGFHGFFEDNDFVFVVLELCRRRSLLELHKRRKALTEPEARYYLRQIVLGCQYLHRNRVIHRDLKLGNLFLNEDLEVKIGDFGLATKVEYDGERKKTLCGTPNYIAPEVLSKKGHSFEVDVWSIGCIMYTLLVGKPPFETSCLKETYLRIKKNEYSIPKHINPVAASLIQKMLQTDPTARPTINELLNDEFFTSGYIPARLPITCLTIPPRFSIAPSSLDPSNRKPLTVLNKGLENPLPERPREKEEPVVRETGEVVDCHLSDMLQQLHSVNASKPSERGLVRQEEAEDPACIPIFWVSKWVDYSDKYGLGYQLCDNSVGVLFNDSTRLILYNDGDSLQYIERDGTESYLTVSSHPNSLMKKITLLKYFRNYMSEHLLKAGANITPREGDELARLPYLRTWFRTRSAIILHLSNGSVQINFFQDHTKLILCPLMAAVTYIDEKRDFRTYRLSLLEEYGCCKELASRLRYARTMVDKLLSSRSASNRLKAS
Vascular endothelial growth factor receptor 3 (Homo sapiens), sequence (P35916 whole entry): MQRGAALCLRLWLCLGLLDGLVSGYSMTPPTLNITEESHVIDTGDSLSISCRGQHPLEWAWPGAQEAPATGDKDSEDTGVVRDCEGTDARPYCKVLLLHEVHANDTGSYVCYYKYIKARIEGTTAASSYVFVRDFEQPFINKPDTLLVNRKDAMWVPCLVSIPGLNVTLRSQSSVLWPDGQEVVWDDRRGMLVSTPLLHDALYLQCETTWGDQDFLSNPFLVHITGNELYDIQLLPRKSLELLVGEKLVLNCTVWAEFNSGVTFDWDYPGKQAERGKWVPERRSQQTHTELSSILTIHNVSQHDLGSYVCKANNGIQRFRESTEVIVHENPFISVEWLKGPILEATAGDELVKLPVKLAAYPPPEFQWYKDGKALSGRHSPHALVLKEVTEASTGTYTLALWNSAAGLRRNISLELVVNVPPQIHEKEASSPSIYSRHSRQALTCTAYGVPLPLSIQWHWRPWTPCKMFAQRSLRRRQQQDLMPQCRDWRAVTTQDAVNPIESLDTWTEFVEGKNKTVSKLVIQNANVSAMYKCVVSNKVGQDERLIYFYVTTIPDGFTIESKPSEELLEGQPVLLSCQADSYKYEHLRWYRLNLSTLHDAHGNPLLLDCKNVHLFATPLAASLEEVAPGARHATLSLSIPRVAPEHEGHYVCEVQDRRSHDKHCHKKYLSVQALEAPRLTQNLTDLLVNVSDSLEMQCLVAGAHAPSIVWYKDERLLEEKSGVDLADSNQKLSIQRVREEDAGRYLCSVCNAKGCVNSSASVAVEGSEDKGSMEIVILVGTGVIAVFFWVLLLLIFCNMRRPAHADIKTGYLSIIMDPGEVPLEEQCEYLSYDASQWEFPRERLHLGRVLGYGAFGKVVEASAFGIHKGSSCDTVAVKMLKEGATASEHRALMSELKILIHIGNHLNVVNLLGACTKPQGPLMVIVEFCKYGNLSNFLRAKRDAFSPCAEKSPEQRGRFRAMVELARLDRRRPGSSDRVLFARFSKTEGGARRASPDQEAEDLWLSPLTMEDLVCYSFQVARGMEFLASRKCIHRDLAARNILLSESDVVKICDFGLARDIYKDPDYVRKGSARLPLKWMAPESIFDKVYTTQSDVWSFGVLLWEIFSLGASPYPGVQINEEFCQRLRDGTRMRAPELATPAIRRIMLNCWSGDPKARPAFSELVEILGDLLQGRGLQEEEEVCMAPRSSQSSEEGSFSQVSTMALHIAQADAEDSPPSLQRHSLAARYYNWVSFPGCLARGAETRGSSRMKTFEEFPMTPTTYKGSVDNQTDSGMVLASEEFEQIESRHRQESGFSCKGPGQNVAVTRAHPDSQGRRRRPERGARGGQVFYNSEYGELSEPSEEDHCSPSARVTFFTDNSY
Macrophage colony-stimulating factor 1 receptor (Homo sapiens), sequence (P07333 whole entry): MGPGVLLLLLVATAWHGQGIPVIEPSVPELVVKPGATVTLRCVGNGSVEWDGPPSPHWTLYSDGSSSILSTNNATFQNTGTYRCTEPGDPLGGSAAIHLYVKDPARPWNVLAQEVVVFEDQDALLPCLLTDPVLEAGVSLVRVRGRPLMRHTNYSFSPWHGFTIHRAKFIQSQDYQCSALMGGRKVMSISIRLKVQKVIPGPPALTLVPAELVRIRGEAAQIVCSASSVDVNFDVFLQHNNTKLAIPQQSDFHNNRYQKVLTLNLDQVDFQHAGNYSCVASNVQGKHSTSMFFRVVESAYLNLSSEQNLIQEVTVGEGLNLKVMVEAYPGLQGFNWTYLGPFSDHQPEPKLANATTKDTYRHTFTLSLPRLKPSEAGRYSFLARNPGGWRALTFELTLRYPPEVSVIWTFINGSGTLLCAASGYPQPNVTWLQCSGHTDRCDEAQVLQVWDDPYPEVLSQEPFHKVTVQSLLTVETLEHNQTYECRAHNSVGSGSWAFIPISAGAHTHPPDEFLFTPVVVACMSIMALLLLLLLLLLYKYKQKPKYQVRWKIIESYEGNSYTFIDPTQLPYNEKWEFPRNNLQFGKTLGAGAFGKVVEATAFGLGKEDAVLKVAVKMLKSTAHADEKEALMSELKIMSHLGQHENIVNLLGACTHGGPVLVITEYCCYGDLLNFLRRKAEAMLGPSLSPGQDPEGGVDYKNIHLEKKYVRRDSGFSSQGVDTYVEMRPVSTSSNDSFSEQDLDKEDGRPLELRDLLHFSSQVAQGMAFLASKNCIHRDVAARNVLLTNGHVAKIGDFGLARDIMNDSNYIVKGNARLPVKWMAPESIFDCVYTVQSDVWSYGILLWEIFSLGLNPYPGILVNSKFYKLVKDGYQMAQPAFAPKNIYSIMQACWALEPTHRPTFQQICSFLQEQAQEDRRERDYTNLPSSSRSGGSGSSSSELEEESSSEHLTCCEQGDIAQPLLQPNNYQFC
Tyrosine-protein kinase Fyn (Homo sapiens), sequence (P06241 2-537 limits assumed): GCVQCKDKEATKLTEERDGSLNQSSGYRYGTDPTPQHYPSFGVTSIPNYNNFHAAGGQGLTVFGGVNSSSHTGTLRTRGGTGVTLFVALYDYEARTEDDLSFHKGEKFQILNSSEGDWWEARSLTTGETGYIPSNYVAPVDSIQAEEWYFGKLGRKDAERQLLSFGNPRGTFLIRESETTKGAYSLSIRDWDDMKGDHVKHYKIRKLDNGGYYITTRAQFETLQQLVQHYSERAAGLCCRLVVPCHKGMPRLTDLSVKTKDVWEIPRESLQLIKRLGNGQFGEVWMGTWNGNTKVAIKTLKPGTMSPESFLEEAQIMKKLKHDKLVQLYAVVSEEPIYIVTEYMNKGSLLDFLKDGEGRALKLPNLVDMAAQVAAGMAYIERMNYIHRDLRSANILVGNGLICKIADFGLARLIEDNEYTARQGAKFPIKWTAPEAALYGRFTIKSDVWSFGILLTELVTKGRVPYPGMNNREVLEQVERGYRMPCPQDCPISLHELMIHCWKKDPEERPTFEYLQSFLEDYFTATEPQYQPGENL

As to `Nc1ccc(C#Cc2cncnc2Nc2ccc(OCc3cccc(F)c3)c(Cl)c2)cc1`, the inhibition in experiment [1] is 4.07%; in experiment [2], 3.38%; in experiment [3], 2.7%; in [4], 3.5%; in [5] it was 3.39%; in [6] it was 2.73%. The inhibition came out at 0.63% in experiment [7]; 1.31% in experiment [8]; 1.32% in experiment [9]; 3.62% in [10]; 6.07% in experiment [11]; 0.94% in experiment [12]. Besides, the inhibition in experiment [13] is -0.53%; in [14], 4.2%; in experiment [15], -6.67%; in [16], 1.01%; in [17], 1.86%; in experiment [18], 0.06%. Moreover, the inhibition was determined as 3.9% in [19] and 1.67% in experiment [20].

For `CN(C)C(=O)O[C@H]1CN[C@H](C#Cc2cc3ncnc(Nc4ccc(OCc5cccc(F)c5)c(Cl)c4)c3s2)C1`, the inhibition in experiment [1] is 4.15%; in experiment [2], 1.2%; in experiment [3] it was 3.73%; in experiment [4], 4.44%; in experiment [5] it was 5.04%; in experiment [6], 1.81%. Besides, the inhibition in [7] is -0.96%; in experiment [8] it was 3.6%; in experiment [9], 2.54%; in experiment [10], 7.4%; in [11], -1.84%; in experiment [12], 2.9%. In addition, the inhibition in [13] is 2.92%; in experiment [14], 4.75%; in experiment [15], 4.09%; in [16] it was 2.38%; in [17], 1.19%; in experiment [18], 10.5%. Also, the inhibition in experiment [19] was 3.36%; in experiment [20], -0.77%.

As usually defined, the inhibition is the change of the read-out against control, counted positive when it falls.
